Experiment [1] can be described thus: HepG2 liver cancer cell viability effects, profiling panel, resazurin fluorescence, 24 h, PK04 Diversity Set (AID 1172). Note: test concentration not given here. Conditions: higher = more signal.
Experiment [2] in a line: basal S. cerevisiae growth modulation, no modifier, primary screen, OD600, strain BY4716, 24 h, basal condition (AID 1173). The following applies: OD600, 24 h, higher = more signal, called active from +8 up or from −8 down.
The nature of experiment [3]: MM1S myeloma cell viability, profiling panel, resazurin fluorescence, basal, 24 h, PK04 Diversity Set (AID 1174).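 Note: MM1S multiple myeloma cell line; test concentration not given here.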 The following applies: higher = more signal, called active from +8 up or from −8 down.
The target in experiment [4] is Dihydroorotate dehydrogenase (quinone), mitochondrial (Plasmodium falciparum (isolate 3D7)) (UniProt Q08210). Put plainly: PfDHODH enzyme inhibitors, primary screen, biochemical, C-terminal His tag, absorbance 600 nm (AID 1175).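 Note: recombinant parasite enzyme with a five histidine tag at its C terminus; test concentration not given here.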 The following applies: DCIP absorbance 600 nm, higher = more signal, called active from +8 up or from −8 down.
Sequence of Dihydroorotate dehydrogenase (quinone), mitochondrial (Plasmodium falciparum (isolate 3D7)) (Q08210 whole entry, looked up): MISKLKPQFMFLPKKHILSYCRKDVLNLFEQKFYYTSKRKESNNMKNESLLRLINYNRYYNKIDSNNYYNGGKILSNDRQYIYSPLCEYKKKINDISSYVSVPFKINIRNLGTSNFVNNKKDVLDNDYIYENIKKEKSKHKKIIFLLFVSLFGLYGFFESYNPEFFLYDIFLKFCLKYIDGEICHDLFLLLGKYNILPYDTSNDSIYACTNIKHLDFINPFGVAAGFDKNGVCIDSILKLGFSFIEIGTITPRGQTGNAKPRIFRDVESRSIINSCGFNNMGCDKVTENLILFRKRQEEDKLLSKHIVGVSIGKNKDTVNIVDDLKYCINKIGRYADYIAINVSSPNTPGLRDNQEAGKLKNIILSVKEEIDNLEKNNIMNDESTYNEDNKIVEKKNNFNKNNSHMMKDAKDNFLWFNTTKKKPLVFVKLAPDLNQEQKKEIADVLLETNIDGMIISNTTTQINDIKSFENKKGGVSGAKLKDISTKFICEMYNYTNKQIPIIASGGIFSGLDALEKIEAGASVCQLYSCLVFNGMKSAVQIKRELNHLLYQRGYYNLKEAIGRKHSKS
A short description of experiment [5]: P. aeruginosa biofilm formation inhibitors, primary screen, strain PAO1, LB-PBS medium, absorbance 600 nm (AID 1176). Note: test concentration not given here. The following applies: P. aeruginosa PAO1 growth/biofilm, A600, 12 h; higher = more signal.
The nature of experiment [6]: S. cerevisiae RM11-1a growth modifiers, primary screen, strain RM11-1a, OD600, basal, 24 h (AID 1177).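 Note: cultures grown under basal conditions with no added stressor; test concentration not given here.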 Conditions: OD600, 24 h, higher = more signal, called active from +8 up or from −8 down.
Experiment [7] is described as follows: E. coli acrAB mutant growth effects, primary screen, E. coli filamentation inducers, strain DRC39, OD650, 24 h (AID 1178).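 Note: growth measured as culture turbidity by optical density at 650 nm; test concentration not given here.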 Conditions: higher = more signal, called active from +8 up or from −8 down.
Experiment [8] in a line: E. coli acrAB mutant growth effects, primary screen, E. coli filamentation inducers, strain DRC39, OD650, 48 h (AID 1179).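 Note: screen aims at cell division blockers that make cells filament.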 Conditions: E. coli DRC39 delta-acrAB growth, higher = more signal, called active from +8 up or from −8 down.
Experiment [9] is described as follows: RPMI8226 myeloma cell viability, profiling panel, resazurin fluorescence, basal, 24 h, PK04 Diversity Set (AID 1180).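 Note: RPMI8826 multiple myeloma cell line at 5000 cells per well; test concentration not given here.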 The following applies: higher = more signal.
For experiment [10], the target named is E3 ubiquitin-protein ligase XIAP (Homo sapiens) (UniProt P98170). Briefly: XIAP binders, primary screen, biophysical, small-molecule microarray, fluorescence 635 nm (AID 1181).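 Note: score merges 667 nm emission and signal to noise over triplicate slides.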 The following applies: small-molecule microarray binding, higher = more signal.
Sequence of E3 ubiquitin-protein ligase XIAP (Homo sapiens) (P98170 whole entry, looked up): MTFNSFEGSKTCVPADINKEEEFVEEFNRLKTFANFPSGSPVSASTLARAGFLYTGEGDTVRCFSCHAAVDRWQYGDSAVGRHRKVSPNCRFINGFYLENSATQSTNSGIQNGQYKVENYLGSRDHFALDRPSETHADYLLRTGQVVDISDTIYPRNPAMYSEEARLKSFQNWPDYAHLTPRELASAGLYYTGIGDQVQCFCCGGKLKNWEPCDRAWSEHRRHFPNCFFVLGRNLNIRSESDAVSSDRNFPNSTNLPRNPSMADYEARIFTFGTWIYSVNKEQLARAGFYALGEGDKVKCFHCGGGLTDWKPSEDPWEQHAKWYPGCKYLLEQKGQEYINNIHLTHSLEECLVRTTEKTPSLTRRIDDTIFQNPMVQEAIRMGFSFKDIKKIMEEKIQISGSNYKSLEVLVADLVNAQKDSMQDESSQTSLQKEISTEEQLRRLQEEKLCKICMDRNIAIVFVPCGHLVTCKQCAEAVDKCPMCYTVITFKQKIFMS

Active and inactive are the calls of the source. Unless noted, the rule behind the calls is not given here.

Consider `CC(C)C(CO)N1C(=O)[C@@H]2[C@H]3C(=O)OCC=C[C@H]3OC23C=CCN(C(C)C)C(=O)[C@@H]13` (stereo not given in full), for which the z-score in [1] was 1.18; in experiment [2], 0.55 (inactive); in experiment [3] it was 0.713 (inactive); in experiment [5] it was -0.565 (inactive); in [6] it was 0.73 (inactive); in experiment [7], 0.074 (inactive). In addition, the z-score is -0.137 (inactive) in [8] and 0.634 in [9]. Besides, the composite z-score is 0.0658 (inactive) in experiment [4] and -0.0719 in [10].

For the molecule `CCOC(=O)C[C@H]1[C@H](OC(=O)Cc2ccc3c(c2)OCO3)[C@@H](NC(=O)c2ccc(-c3ccccc3)cc2)c2cc(OCCCO)ccc2N1C(=O)Cc1ccc(OC)cc1`, the z-score in experiment [1] was 0.366; in experiment [2], -1.02 (inactive); in [3], 0.322 (inactive); in [5], -0.0178 (inactive); in experiment [6] it was -1.82 (inactive); in [7] it was 0.261 (inactive). For the same molecule, the z-score was 0.877 (inactive) in [8] and 0.489 in [9]. Moreover, the composite z-score in [4] was -1.32 (inactive); in experiment [10], 0.179.

For the molecule `CO[C@H]1O[C@H](CO)[C@@H](OC(=O)Nc2ccc(Br)cc2)[C@H](OC(=O)c2cc3ccccc3[nH]2)[C@H]1OC(=O)c1cc2ccccc2[nH]1`, the z-score in experiment [1] was -3.36; in [2], -0.98 (inactive); in experiment [3] it was -2.32 (inactive); in experiment [5], 1.16 (inactive); in experiment [6], -1.02 (inactive); in [7], 1.21 (inactive). The z-score in [8] was 1.78 (inactive); in experiment [9], -4.77. In addition, the composite z-score in [4] was -1.2 (inactive); in [10], -0.0011.

Take `COC(=O)C(CC#Cc1ccc2c(c1)[C@]1(C(=O)N2)[C@H](c2ccc(O)cc2)N2[C@H](c3ccccc3)[C@H](c3ccccc3)OC(=O)[C@H]2[C@@H]1C(=O)Nc1nc2ccccc2s1)C(=O)OC`: the z-score is 0.0384 in experiment [1]; -1.11 (inactive) in experiment [2]; 1.05 (inactive) in [3]; 1.27 (inactive) in experiment [5]; -1.44 (inactive) in [6]; 0.666 (inactive) in experiment [7]. Further, the z-score in [8] is 1.04 (inactive); in [9], 0.12. In addition, the composite z-score in experiment [4] was -5.21 (inactive); in [10] it was -0.313.

In the case of `COC(=O)[C@@]1(Cc2ccc(OC)cc2)[C@H]2c3cc(C(=O)N4CCCC4)n(Cc4ccsc4Br)c3C[C@H]2CN1C(=O)c1ccccc1`, the z-score in [1] was -1.78; in experiment [2], 0.567 (inactive); in [3], -8.06 (active); in [5] it was 0.576 (inactive); in experiment [6] it was -0.0289 (inactive); in experiment [7] it was -0.0187 (inactive). Besides, the z-score in [8] was 0.126 (inactive); in experiment [9], -4.31. For the same molecule, the composite z-score was 0.276 (inactive) in experiment [4] and 0.244 in experiment [10].

Regarding `CCCC[C@@H]1C[C@H]1[C@@H](NC(=O)c1ccco1)c1ccc(Cl)cc1`, the z-score in [1] is -0.653; in [2] it was 1.44 (inactive); in experiment [3], 0.134 (inactive); in experiment [5], 0.343 (inactive); in [6], 0.657 (inactive); in [7], -0.181 (inactive). Further, the z-score is 0.16 (inactive) in [8] and -0.0142 in [9]. Besides, the values for the composite z-score in experiment [4] and in [10] were -0.284 (inactive) and -0.124, respectively.

Take `O=C1NC(=O)C2C1C=CC(C(O)c1ccccc1)N2Nc1ccc(Cl)cc1Cl` (stereo not given): the z-score in experiment [1] was -2.45; in [2], -17.3 (active); in [3] it was -1.62 (inactive); in experiment [5], 1.43 (inactive); in [6], -15.4 (active); in experiment [7], 0.047 (inactive). Moreover, the z-score is -0.224 (inactive) in [8] and -1.55 in experiment [9]. Besides, the composite z-score in experiment [4] was -0.782 (inactive); in experiment [10], 0.54.

Turning to `[N-]=[N+]=Nc1ccccc1C[C@]1(C(=O)NCC(O)CO)N=C(c2ccc(OCCCO)cc2)O[C@H]1c1ccccc1N=[N+]=[N-]` (stereo not given in full), the z-score in [1] was -1.01; in experiment [2] it was -1.14 (inactive); in experiment [3] it was -2.08 (inactive); in experiment [5], -0.428 (inactive); in [6], 1.52 (inactive); in experiment [7] it was -0.0211 (inactive). For the same molecule, the z-score in [8] is 0.622 (inactive); in experiment [9] it was -1.99. Also, the composite z-score was 0.139 (inactive) in experiment [4] and 0.0968 in [10].

Turning to `CC[C@@H]1C=C(C(=O)O)[C@H](c2ccco2)N1S(=O)(=O)c1ccc(C)cc1`, the z-score is -0.456 in experiment [1]; 0.538 (inactive) in experiment [2]; -0.283 (inactive) in experiment [3]; 0.449 (inactive) in experiment [5]; -0.0109 (inactive) in experiment [6]; -0.721 (inactive) in [7]. Besides, the z-score was 0.34 (inactive) in [8] and -0.88 in experiment [9]. Also, the composite z-score in experiment [4] is 0.267 (inactive); in experiment [10], 0.124.

The record behind these values is PubChem BioAssay.
